Measured values published in the antibiotic and cytotoxicity screens of Wong et al. (2023).
The whole screen tested about 39,000 compounds, of which about 3,300 (8.5%) were called active. The list comes from a sample in which actives are over-represented; it also holds similar structures and randomly drawn compounds.

Tested on: HepG2
Assay: cytotoxicity call (relative viability < 0.9)
Details: 10 µM

| Compound | cytotoxicity call |
| --- | --- |
| COC(=O)[C@@]12O[C@@H]1[C@H](O[C@@H]1O[C@H](CO)[C@@H](O)[C@H](O)[C@H]1O)C[C@H]1[C@]3(C)C[C@@H](c4ccoc4)OC(=O)[C@H]3CC[C@]12C | active |
| Cc1noc(C)c1NC(=O)N(C)C[C@@H]1OCCCC[C@H](C)Oc2ccc(NC(=O)Nc3ccc(C(F)(F)F)cc3)cc2C(=O)N([C@@H](C)CO)C[C@@H]1C | active |
| C[C@H](CO)N1C[C@H](C)[C@@H](CN(C)C(=O)Nc2cccc3ccccc23)Oc2ccc(NC(=O)CCC(F)(F)F)cc2CC1=O | inactive |
| COc1ccc2c3c([nH]c2c1)[C@H](CO)N(C[C@]13CCN(CC1)C(=O)Nc1ccc2c(c1)OCO2)C(=O)Nc1ccc(cc1)F | inactive |
| C[C@H](CO)N1C[C@H](C)[C@@H](CN(C)C(=O)Nc2cccc3ccccc23)Oc2c(NC(=O)CCCCCC(=O)Nc3ccccc3N)cccc2C1=O | inactive |
| CN(C)CCOc1ccc(C(=C(CCCl)c2ccccc2)c2ccccc2)cc1.O=C(O)CC(O)(CC(=O)O)C(=O)O | active |
| Cc1noc(C)c1S(=O)(=O)Nc1ccc2c(c1)CC(=O)N([C@@H](C)CO)C[C@H](C)[C@H](CN(C)Cc1ccc3c(c1)OCO3)O2 | inactive |
| C[C@@H]1CN([C@H](C)CO)C(=O)c2cccc(NS(=O)(=O)c3ccccc3)c2O[C@H]1CN(C)S(=O)(=O)c1cccs1 | inactive |
| C[C@@H]1CCCCO[C@H](CN(C)Cc2ccncc2)[C@H](C)CN([C@@H](C)CO)C(=O)c2cc(NC(=O)C3CCCCC3)ccc2O1 | active |
| O=C(CCCCC(=O)N/N=C/c1cc(I)cc(I)c1O)NO | inactive |
| CCCC1CCC(c2ccc(OC(=O)c3ccco3)cc2)CC1 (configuration not stated) | inactive |
| COc1ccc(S(=O)(=O)Nc2ccc3c(c2)C(=O)N([C@@H](C)CO)C[C@H](C)[C@@H](CN(C)S(=O)(=O)c2ccc(Cl)cc2)OCCCC[C@@H](C)O3)cc1 | inactive |
| COc1ccc([Si](C)(C)[C@H]2[C@H](CCOC(=O)NCCCCCC(=O)NO)O[C@@]3(C(=O)N(Cc4ccccc4)c4ccc(I)cc43)[C@@H]2C)cc1 | inactive |
| N=C(NO)C(=O)Nc1ccccc1 | inactive |
| CO[C@@H]1CN(C)C(=O)c2cc(NC(=O)C3CC3)ccc2OC[C@@H](C)N(C(=O)Cc2ccccn2)C[C@H]1C | inactive |
| Cc1noc(C)c1NC(=O)N(C)C[C@@H]1OCCCC[C@@H](C)Oc2ccc(NC(=O)C3CCCCC3)cc2C(=O)N([C@H](C)CO)C[C@H]1C | inactive |
| NNC(=S)Nc1cccc(F)c1 | inactive |
| COc1ccc(NC(=O)N(C)C[C@@H]2Oc3ccc(NC(=O)CCN4CCOCC4)cc3C(=O)N([C@@H](C)CO)C[C@@H]2C)cc1 | inactive |
| CCC(CC)c1nc(Nc2ccccc2)c2ccccc2n1 | inactive |
| COc1ccc2cc3[n+](cc2c1OC)CCc1cc2c(cc1-3)OCO2.[Cl-] | active |
| C[C@H](CO)N1C[C@H](C)[C@H](CN(C)C(=O)NC2CCCCC2)OCCCC[C@H](C)Oc2ccc(NC(=O)CCC(F)(F)F)cc2C1=O | inactive |

| Compound | cytotoxicity call |
| --- | --- |
| COc1cccc(S(=O)(=O)N(C)C[C@H]2OCc3cnnn3CCCC(=O)N([C@@H](C)CO)C[C@H]2C)c1 | inactive |
| C[C@H]1CCCCO[C@@H](CN(C)C(=O)Nc2ccc(C(F)(F)F)cc2)[C@@H](C)CN([C@@H](C)CO)C(=O)c2cc(NC(=O)c3ccncc3)ccc2O1 | inactive |
| C[C@@H]1CN([C@@H](C)CO)C(=O)Cc2cc(NC(=O)Nc3cccc4ccccc34)ccc2O[C@@H]1CN(C)Cc1ccncc1 | active |
| COc1ccc2c3c(n(c2c1)C)[C@@H](CO)N(Cc1cc(cc(c1)OC)OC)C[C@]13CN(C1)S(=O)(=O)c1cn(cn1)C | inactive |
| C=CC[C@@H](CC(=O)N(CCO)Cc1ccccc1)C(=O)N[C@H](COC(=O)[C@@H](CC=C)CC(=O)OC(C)(C)C)Cc1c[nH]c2ccccc12 | inactive |
| Cc1ccc(S(=O)(=O)N(C)C[C@H]2OCCCC[C@H](C)Oc3ccc(NS(=O)(=O)c4ccc(F)cc4)cc3C(=O)N([C@H](C)CO)C[C@H]2C)cc1 | inactive |
| O=C(CN1CCOCC1)NCC[C@@H]1CC[C@@H](NC(=O)c2ccc3c(c2)OCO3)[C@H](CO)O1 | inactive |
| CC(C)NC(=O)Nc1ccc2c(c1)CC(=O)N([C@@H](C)CO)C[C@@H](C)[C@H](CN(C)S(=O)(=O)c1cn(C)cn1)O2 | inactive |
| C[C@@H]1CCCCO[C@H](CN(C)S(=O)(=O)c2cccs2)[C@@H](C)CN([C@H](C)CO)C(=O)c2cc(NC(=O)Cc3ccccc3)ccc2O1 | inactive |
| O=C(NO)c1cn(-c2ccc(C[C@H]3C(=O)O[C@@H](Cc4ccccc4)[C@H]4[C@@H]5C=CCCC=C5CN43)cc2)nn1 | active |
| Cc1ccc(S(=O)(=O)Nc2ccc3c(c2)C(=O)N([C@@H](C)CO)C[C@H](C)[C@@H](CN(C)S(=O)(=O)c2ccc(Cl)cc2)OCCCC[C@H](C)O3)cc1 | active |
| C[C@H](CO)N1C[C@H](C)[C@@H](CN(C)Cc2ccccc2)OCCCC[C@H](C)Oc2ccc(NC(=O)Nc3ccccc3)cc2C1=O | inactive |
| O=C(C[C@@H]1C[C@@H]2c3cc(NS(=O)(=O)c4ccc(F)cc4)ccc3O[C@@H]2[C@H](CO)O1)NCc1ccc(Oc2ccccc2)cc1 | inactive |
| C[C@H]1CN([C@@H](C)CO)C(=O)Cc2cc(NC(=O)Cn3cnnn3)ccc2O[C@H]1CN(C)C(=O)Nc1ccc(C(F)(F)F)cc1 | inactive |
| COCCCOc1ccnc(CS(=O)c2nc3ccccc3[n-]2)c1C.[Na+] (configuration not stated) | inactive |
| O=C(C[C@@H]1CC[C@H]2[C@@H](COC[C@@H](O)CN2C(=O)c2ccncc2)O1)NC1CCC1 | inactive |
| C[C@@H]1CCCCO[C@H](CN(C)Cc2ccc(C(F)(F)F)cc2)[C@@H](C)CN([C@H](C)CO)C(=O)c2cc(NC(=O)NC3CCCCC3)ccc2O1 | active |
| C[C@@H]1CN([C@H](C)CO)C(=O)c2c(c3ccccc3n2C)-c2ccccc2CO[C@H]1CN(C)Cc1ccc(Oc2ccccc2)cc1 | inactive |
| CCc1nc2ccc(C(=O)NCCCN3CCCC3=O)cn2c1N(CC)C(=O)NCCc1ccccc1 | inactive |
| COc1ccc(S(=O)(=O)Nc2ccc3c(c2)C(=O)N([C@@H](C)CO)C[C@H](C)[C@H](CN(C)Cc2ccc4c(c2)OCO4)OCCCC[C@H](C)O3)cc1 | inactive |
